Source: PubChem BioAssay (NCATS)
Inconclusive results are not listed. Values without a mark were called inactive. Active and inactive are the calls of the source. The call rests on the fitted dose curve; in most records, active means well fitted inhibition curve with a large enough effect; inconclusive means small, poorly fitted or top-dose-only effect; inactive means no such curve, though single readings can be large or run the other way.

target: Retinaldehyde dehydrogenase 3 (Homo sapiens) (UniProt P47895); experiment: qHTS for Inhibitors of the Aldehyde Dehydrogenase Family (ALDH1A3) Primary screen (AID 2061315); conditions: ALDH inhibition qHTS; series mostly up to 56 µM; activity change, negative = inhibition: at the top concentration;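 on activity change, negative = inhibition: plate controls were DMSO vehicle for no effect and reference inhibitor for full effect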
Potency means the concentration at half of the fitted maximal effect.

Structure (SMILES)	activity change, negative = inhibition	Potency
CC1=C[C@H]2[C@@H](CC1=O)[C@H](C)C[C@H](O)[C@H]2C(C)C	-24.4%	
COc1cc(C2c3cc(O)c(OC)cc3CC(CO)C2CO)ccc1O (stereo not given)	-21.5%	
C/C1=C\CC[C@H](C)CCO[C@@H]2O[C@H](CO[C@@H]3OC[C@](O)(COC1=O)[C@H]3O)[C@@H](O)[C@H](O)[C@H]2O	18.1% [at 28 µM]	
CC(=O)O[C@@H]1[C@H](OC(C)=O)C[C@@]2(C)C(CC[C@@H](C)[C@]23Cc2c(O)cc4c(c2O3)CN([C@@H](CCC(=O)O)C(=O)O)C4=O)C1(C)C (stereo not given in full)	16.5% [at 16.9 µM]	
COc1cc(/C=C/C(=O)OC2CC3CCC2(C)C3(C)C)ccc1O (stereo not given)	-20.9%	
CC1=CC(=O)CC(C)(C)C1/C=C/C(C)OC1OC(COC2OCC(O)C(O)C2O)C(O)C(O)C1O (stereo not given)	-8.08% [at 28 µM]	
CC1(C)CC[C@]2(C(=O)O[C@@H]3O[C@H](CO[C@@H]4O[C@H](CO)[C@@H](O)[C@H](O)[C@H]4O[C@@H]4O[C@H](CO)[C@H](O)[C@H](O)[C@H]4O)[C@@H](O)[C@H](O[C@@H]4O[C@H](CO)[C@@H](O)[C@H](O)[C@H]4O)[C@H]3O)CC[C@]3(C)C(=CCC4[C@@]5(C)CC[C@H](O[C@@H]6OC[C@@H](O)[C@H](O)[C@H]6O)[C@@](C)(C(=O)O)C5CC[C@]43C)[C@@H]2C1 (stereo not given in full)	11.9% [at 11.2 µM]	
COc1cc2c(cc1O)CC[C@H]1[C@@H]2CC[C@]2(C)[C@H](O)CC[C@@H]12		17.8 µM (active)
CC1(C)CC[C@]2(C(=O)O[C@@H]3O[C@H](CO)[C@@H](O)[C@H](O)[C@H]3O)CC[C@]3(C)C(=CCC4[C@@]5(C)CC[C@H](O[C@@H]6O[C@H](C(=O)O)[C@@H](O)[C@H](O[C@@H]7O[C@H](CO)[C@H](O)[C@H](O)[C@H]7O)[C@H]6O)C(C)(C)C5CC[C@]43C)C2C1 (stereo not given in full)	11.2% [at 16.9 µM]	
C/C1=C\C[C@]2(C)C(=O)C(O)=C([C@H](C)CO)[C@H]2C/C=C(\C)[C@@H](O)CC/C(C)=C/CC1	-6.59%	
COC(=O)C1=CO[C@@H](O[C@@H]2O[C@H](CO)[C@@H](O)[C@H](O)[C@H]2O)[C@H]2[C@@H]1C=C[C@]21C=C([C@H](C)OC(=O)/C=C/c2ccc(O)cc2)C(=O)O1	-1.58% [at 16.9 µM]	
CC[C@@H](C)[C@H]1C(=O)O[C@H](C(C)C)C(=O)N(C)[C@@H](C(C)C)C(=O)O[C@H](C(C)C)C(=O)N(C)[C@@H](C(C)C)C(=O)O[C@H](CC(C)C)C(=O)N1C	19.3% [at 16.9 µM]	
C=C1C(=O)O[C@@H]2[C@H]1[C@H](O)C[C@]1(C)[C@@H](O)CC=C(C)[C@@H]21	0.657%	
C=C(C(=O)OC)C1C(O)CC2(C)C(=O)CCC(O)(CO)C2C1O (stereo not given)	4.15%	
COc1ccc(C(=O)CC(=O)O)c2c1C=CC(C)(C)O2	-3.37%	
C[C@]1(O)CC[C@@H]2C(C(=O)O)=CO[C@@H](O[C@@H]3O[C@H](CO)[C@@H](O)[C@H](O)[C@H]3O)[C@@H]21	1.43%	
CC1=CC(=O)CC(C)(C)C1CCC(C)O[C@@H]1O[C@H](CO)[C@@H](O)[C@H](O)[C@H]1O (stereo not given in full)	-7.3%	
CC1(C)CC[C@]2(C(=O)O[C@@H]3O[C@H](CO)[C@@H](O)[C@H](O)[C@H]3O)CC[C@]3(C)C(=CCC4[C@@]5(C)CC[C@H](OC6OC(C(=O)O)C(OC7OC(CO)C(O)C(O)C7O)C(O)C6O)C(C)(C)C5CC[C@]43C)C2C1 (stereo not given in full)	11.5% [at 16.9 µM]	
C=C(CC/C=C(\C)C(=O)O)C1(O)CC=C(C)CC1 (stereo not given)	-14%	
CC1(C)CC[C@]23CO[C@@]4(CCC5[C@@]6(C)CC[C@H](O[C@@H]7OC[C@H](O[C@@H]8O[C@H](CO)[C@@H](O)[C@H](O)[C@H]8O[C@@H]8OC[C@@H](O)[C@H](O)[C@H]8O)[C@H](O)[C@H]7O)[C@@](C)(CO)C6CC[C@@]5(C)[C@]4(C)CC2=O)[C@@H]3C1 (stereo not given in full)	12.6% [at 16.9 µM]	

Structure (SMILES)	activity change, negative = inhibition	Potency
CC1(O)CCCC2(C)C1CCC13CC(CO)C(CCC12)C3 (stereo not given)	5.34%	
O=C1NC(Cc2ccccc2)C(=O)N2CCCC12 (stereo not given)	13.7%	
CC1(c2nc3c(C(N)=O)cccc3[nH]2)CCCN1 (stereo not given)	12.9%	
CC1(C)CC2C(O)C3=C(CC(C)(O)C2C1)C(=O)OC3O (stereo not given)	5.94%	
CC12CCC(C(OC3OC(COC4OCC(O)(CO)C4O)C(O)C(O)C3O)C1)C(C)(C)O2 (stereo not given)	-30% [at 28 µM]	
CC1=C(CCC(C)CC(=O)O)[C@@]2(C)CCCC(C)(C)C2CC1=O (stereo not given in full)	16.6%	
CCCC1=CC2=C(CO1)C(=O)C(C)(OC(=O)c1c(C)cc(OC)cc1O)C(O)C2 (stereo not given)	-14.4% [at 28 µM]	
CC(=O)O[C@@H](CO[C@@H]1O[C@H](CO)[C@H](O)[C@H](O)[C@H]1O)[C@]1(C)C=C2CC[C@@H]3C(C)(C)[C@@H](O)CC[C@@]3(C)[C@@H]2CC1	-0.0703% [at 28 µM]	
O=C(OCC12OC1C=CC(OC(=O)c1ccccc1)C2O)c1ccccc1 (stereo not given)	13.1%	
C=C1C(=O)O[C@@H]2[C@H]1CCC(C)=C1CCC(=O)O[C@]12C	-14.5%	
CC(=O)c1cc2c(cc1O)OC(C)(C)C=C2	-13.3%	
C=C(CCO)C(=O)OCC1OCC(OC(=O)C(=C)CCO[C@@H]2O[C@H](CO)[C@@H](O)[C@H](O)[C@H]2O)C(O)C1O (stereo not given in full)	-12.3% [at 28 µM]	
COC(=O)CC[C@@H](C)[C@H]1CC[C@H]2[C@@H]3CC(=O)[C@H]4C[C@H](OC(C)=O)CC[C@]4(C)[C@H]3CC[C@]12C	-4.8%	
C=CC[C@]12C[C@@H](OC)C(=O)C(OC)=C1O[C@@H](c1cc(OC)c3c(c1)OCO3)[C@@H]2C	-3.49% [at 28 µM]	
CC(C)=CCC[C@](C)(O[C@@H]1O[C@H](CO[C@@H]2OC[C@@H](O)[C@H](O)[C@H]2O)[C@@H](O)[C@H](O)[C@H]1O)[C@H]1CC[C@]2(C)[C@@H]1[C@H](O)C[C@@H]1[C@@]3(C)CC[C@H](O[C@@H]4O[C@H](CO)[C@@H](O)[C@H](O)[C@H]4O)C(C)(C)[C@@H]3CC[C@]12C	-28.2% [at 28 µM]	
C=C1CCC2[C@](C)(CCC[C@]2(C)C(=O)O)[C@H]1CC/C(C)=C/C(=O)OC (stereo not given in full)	16.8%	
C=C1C(=O)OC2C1C(O)CC1(C)C(O)CCC(C=O)C21 (stereo not given)	10.3%	
CC1C(=O)CC2C3CCC(C(=O)O)C12CC3(C)CO (stereo not given)	4.91%	
C=C1C(=O)O[C@@H]2CC(C)=C([C@@H](C)CCCO)[C@@H](OC(=O)C(C)C)[C@H]12	-3.64%	
O=C(OC[C@H]1O[C@H](O[C@H]2CO[C@H](CO)[C@@H](O)[C@@H]2O)[C@H](O)[C@@H](O)[C@H]1O)c1ccccc1	-19.6% [at 28 µM]	
